Source: PubChem
Rab9 promoter act = activators of Rab9 promoter. 2.8% of 320,000 active. AID 485297. Potency, µM (doses to about 9.22 µM), for the others: top-dose activation, negative = inhibition, actives largely listed as activators. Huh7 Rab9 promoter-luciferase reporter, luminescence, 24 h; further: % of control where 0% means no effect; nearly all actives have a fitted effect of over 60% in size
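Stable Rab9-luc Huh7, 1500 cells/well, 2 h settle; cmpd in DMSO, 24 h, 37 °C/5% CO2; luciferase reagent 10 min RT; luminescence.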
NPC1 promoter act = NPC1 promoter activation; Huh7 NPC1 promoter luciferase reporter, 24 h; AID 485313; 2.4% of 320,000 active; Potency, µM (doses to about 9.22 µM), without a hit: top-dose activation, actives largely listed as activators; further: % of control where 0% means no effect; nearly all actives have a fitted effect of over 60% in size
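Luciferase expression driven by the NPC1 promoter was measured in stably transfected Huh7 cells after a 24 h compound incubation, using a luciferase reagent and a luminescence read.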
SMN2 splice up = increases expression of the SMN2 splice variant; HEK293 SMN2-luciferase splicing reporter, luminescence, 30-36 h; Potency, µM (top dose mostly 46.1 µM), for the others: top-dose activity change, positive = activation, actives largely listed as activators; AID 1458; 2.8% of 210,000 active; further: % of control where 0% means no effect; nearly all actives have a fitted effect of over 55% in size
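HEK293 cells carry an SMN2 minigene-luciferase reporter in which exon 7 inclusion puts luciferase in frame. Cells were seeded at 2000 cells/well, attached for 10-12 hours, then exposed to compounds for 30-36 hours at 37C before ONE-Glo luminescence.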
ELG1 repair inh = blocks ELG1-dependent DNA repair in HEK293T cells | 2.3% of 330,000 active | HEK293T ELG1-luciferase reporter, luminescence, 16 h; DNA damage induced by 5-fluorouridine | AID 504467 | Potency, µM (titrated, usually from 46.1 µM), without a hit: at the top dose activity change, negative = inhibition, actives largely listed as inhibitors; further: on the % scale 0 is the no-effect control and ±100 the full control effect; nearly all actives have a fitted effect of over 55% in size
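Step one: seed 2,000 cells per well. Step two: pin-transfer compound or DMSO alongside 5-fluorouridine. Step three: incubate 16 hr, 37 °C, 5% CO2. Step four: add ONE-Glo, wait 30 min, read luminescence.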
FLuc counter = firefly luciferase modulation, counter-screen for miR-21 project. P08659. purified FLuc, Km substrates, luminescence inhibition. Potency, µM (highest dose often 57.5 µM), inactives show at the highest dose activity change, negative = inhibition, most hits filed as inhibitors. 6.9% of 360,000 active. AID 588342;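 further: plate controls were vehicle for no effect and reference inhibitor for full effect; nearly all actives have a fitted effect of over 55% in size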
Target sequence (P08659 whole entry, looked up): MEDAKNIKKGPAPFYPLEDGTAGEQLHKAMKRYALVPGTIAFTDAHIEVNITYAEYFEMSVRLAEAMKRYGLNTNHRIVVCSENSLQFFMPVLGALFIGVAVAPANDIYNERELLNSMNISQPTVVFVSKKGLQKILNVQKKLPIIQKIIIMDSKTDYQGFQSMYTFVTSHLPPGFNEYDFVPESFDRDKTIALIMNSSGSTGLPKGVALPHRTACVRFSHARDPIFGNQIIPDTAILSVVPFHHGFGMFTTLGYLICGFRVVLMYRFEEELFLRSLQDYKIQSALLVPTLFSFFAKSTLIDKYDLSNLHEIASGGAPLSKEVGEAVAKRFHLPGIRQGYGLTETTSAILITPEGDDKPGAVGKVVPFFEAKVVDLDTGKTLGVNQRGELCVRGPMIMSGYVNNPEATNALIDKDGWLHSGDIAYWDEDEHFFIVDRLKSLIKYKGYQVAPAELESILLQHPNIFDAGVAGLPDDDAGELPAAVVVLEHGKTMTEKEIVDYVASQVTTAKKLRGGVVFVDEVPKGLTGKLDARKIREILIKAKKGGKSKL
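Purified P. pyralis luciferase, 10 nM final, with Km-level 10 uM D-luciferin and 10 uM ATP in 50 mM Tris acetate pH 7.5, 10 mM Mg acetate, 0.01% Tween-20, 0.05% BSA; 6-point qHTS titration about 60 µM downward; luminescence read.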
ELG1 genotoxic = genotoxicity induction in ELG1-luciferase HEK293T cells; 1.3% of 330,000 active; HEK293T ELG1-luciferase reporter, luminescence, 16 h; Potency, µM (series often up to 46 µM), for inactives: at the top dose activity change, positive = activation, usual class: activators; AID 504466; further: % of control where 0% means no effect; nearly all actives have a fitted effect of over 60% in size
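Cells (2,000/well) expressing the ELG1-luciferase fusion are dosed by pin tool and kept 16 hr at 37 °C, 5% CO2. Signal comes from ONE-Glo luciferase reagent after 30 min at room temperature.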
Starred values were filed as active, the others as inactive; u = inconclusive; x = no result given; [ ] = remark or other dose. Rows were chosen to be rich in hits. Some 9.2% of all compounds tested hit in one or more screens of this group. The call rests on the fitted dose curve; in most records, active means well fitted curve in the direction sought with a large enough effect; inconclusive means small, poorly fitted or top-dose-only effect, or another doubt; inactive means no such curve, though single readings can be large; an effect the other way counts as inactive or inconclusive. Potency means the concentration at half of the fitted maximal effect.

SMILES | Rab9 promoter act | NPC1 promoter act | SMN2 splice up | ELG1 repair inh | FLuc counter | ELG1 genotoxic
CC(Sc1nnc(-c2ccncc2)n1-c1ccc(F)cc1)C(=O)NC1CC1 (stereo not given) | -3% | 0% | x | 11% | 1% | 1%
COc1ccccc1N(C)S(=O)(=O)c1ccc(Cl)c(C(=O)NCc2ccco2)c1 | x | x | x | 21µM* | x | -2%
COc1ccc(/C=N/OCC(=O)Nc2ccc3c(c2)OCO3)c(OC)c1 | -2% | -4% | -4% | -28% | -3% | -4%
COc1ccc(/C(N)=N/OC(=O)c2ccc(C)c([N+](=O)[O-])c2)cc1OC | 14% | 10% | -7% | u | u | u
Cc1oc2cc(O)ccc2c(=O)c1-c1cnn(-c2ccccc2)c1 | -2% | -2% | -9% | 17% | u | -1%
O=C(c1cc(-c2cccs2)on1)N1CCc2ccccc2C1 | 2% | -3% | 0% | u | 19µM* | 6%
CCc1ccc(C(=O)Nc2ccc(C)c(NS(C)(=O)=O)c2)cc1 | 13% | u | x | u | 12µM* | 1%
Cc1ccc(O)c(NC(=O)c2cc(-c3cccs3)on2)c1 | -1% | 18% | x | u | 2.1µM* | 18µM*
CCOc1ccc(Cc2n[nH]c(=S)n2N)cc1 | 2% | 1% | u | -14% | 7% | -2%
COc1cccc(NC(=O)c2ccc[n+](C)c2)c1 | -6% | -4% | x | -8% | 7% | -2%
Cc1ccc(NC(=O)c2ccn(C)n2)c(Br)c1 | 3.2µM* | u | 2µM* | u | 6µM* | 5.2µM*
C[C@H](C(=O)NCc1ccccc1)C(=O)c1ccccc1 | -1% | -2% | x | 3% | 0% | 1%
NC(=O)c1ccccc1NC(=O)Nc1cccc(Cl)c1 | -8% | 1% | 12% | 8% | 15µM* | 8%
Cc1ccc2nc(-c3ccc(NC(=O)CCS(=O)(=O)c4ccccc4)cc3)sc2c1 | 0.32µM* | 0.56µM* | x | u | 11µM* | u
Cc1ncc(CO)c2c1Oc1nc(-c3ccccc3)nc(SCC(=O)N(C)c3ccccc3)c1C2 | -2% | -8% | x | u | -4% | x
O=C(N1CCOCC1)C1(c2ccccc2)CCCCC1 | -10% | 0% | 32µM* | 17% | 2% | 1%
O=C(/C=C/N1CCOCC1)c1cc2ccccc2o1 | 4µM* | 3.5µM* | 11µM* | u | 9.5µM* | u
O=C(Sc1cccc2cccnc12)c1ccc(F)cc1 | -47% | -49% | -65% | u | -20% | u
CCc1nc2ccc(C(=O)NCCc3ccc(OC)c(OC)c3)cc2nc1CC | -2% | 3% | x | -13% | -2% | -4%
Cc1ccc(-c2cn3nc(N4CCCC(C(=O)NCc5ccc(F)cc5)C4)sc3n2)cc1 (stereo not given) | x | x | x | x | 8.5µM* | x
CCOC(=O)c1ccccc1NC(=O)Cn1c(=O)n(Cc2nc(-c3ccccc3)no2)c(=O)c2ccccc21 | x | x | x | x | 6% | x
c1ccc(C2Nc3cccc4cccc(c34)N2)cc1 | 22% | u | x | -5% | 15µM* | -3%
CCCCCn1c(SCc2ccncc2)nc2cc(C(=O)NCc3ccco3)ccc2c1=O | 1% | -4% | 2% | 6.5µM* | 2% | -9%
CCc1nc2ccccc2c(C(=O)OCc2nnc(-c3ccccc3)o2)c1C | -5% | -6% | -9% | 21µM* | 3% | -5%
COC(=O)CNC(=O)C1(CC(C)C)C=CCN1C(C)=O (stereo not given) | x | x | 13µM* | x | x | x
SMILES | Rab9 promoter act | NPC1 promoter act | SMN2 splice up | ELG1 repair inh | FLuc counter | ELG1 genotoxic
COc1ccc(-c2csc(NC(=O)C3=NN(c4ccccc4)C(=O)CC3)n2)cc1 | -3% | -1% | -95% | u | 7.6µM* | -11%
COc1ccc(NC(=O)C2CCC(CNS(=O)(=O)c3cccs3)CC2)cc1 (stereo not given) | -4% | 1% | -7% | u | -4% | 15%
CCN=C(N)CSS(=O)(=O)O | x | x | -8%[9.22 µM] | x | x | x
COc1cccc(/C=C2\CCC(C3CCCC3)C2=O)c1 (stereo not given) | u | u | x | u | 1.7µM* | u
COc1ccc(-c2cc(C(=O)OCC(=O)NC3CC3)c3ccccc3n2)cc1OC | x | x | x | u | x | -1%
COc1ccc(-c2cc(C)nc(SCC(=O)c3cccc([N+](=O)[O-])c3)n2)cc1 | -5% | -3% | -19% | 21µM* | 0% | -2%
COc1ccc(NC(=O)COC(=O)c2ccc3c(c2)OCCO3)cc1OC | 1% | -1% | x | 0% | 4% | 6%
Nc1nn(-c2cccc(F)n2)cc1-c1ccc(Cl)cc1 | 0.45µM* | 2.5µM* | 18µM* | u | 0.95µM* | 1.2µM*
O=C(Nc1nccs1)c1ccc([N+](=O)[O-])cc1 | 30% | u | x | u | -13% | 14%
COc1ccc(S(=O)(=O)N2CCCCCC2)cc1C(=O)N1CCCCC1 | -1% | -6% | x | -6% | 17µM* | u
COCCCNC(=O)c1c(NC(=O)Cc2coc3cc(C)cc(C)c23)sc2c1CCCC2 | x | x | 15% | x | -6% | x
O=[N+]([O-])c1ccccc1/C=N/OCc1ccccc1 | u | 4µM* | x | u | 11µM* | u
COc1cccc(CNC(=O)COC(=O)c2nn(C)c(=O)c3ccccc23)c1 | x | x | x | 8% | x | 0%
